Screening data deposited in PubChem by National Center for Advancing Translational Sciences (NCATS).
Shown are actives, neighbours in structure and some others; about 2.4% of the full set was active somewhere.
POLI inh = blocks human DNA polymerase iota activity; Q9UNA4; Pol iota fluorescent replication assay, 10 min; Potency, µM (top dose mostly 115 µM), inactives show top-dose activity, negative = inhibition, most hits filed as inhibitors; 1% of 390,000 active
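Fluorescent replication assay read twice, at 0 min and 10 min after adding 50 nM (final) substrate. Enzyme (10 nM) and compounds were first incubated 15 min at room temperature; enzyme-free buffer wells were negative controls.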
Pol eta inh = DNA polymerase eta (human) inhibition; Q9Y253; recombinant Pol eta, fluorescent DNA replication assay; Potency, µM (top dose mostly 114 µM), for the others: top-dose activity change, negative = inhibition, most hits filed as inhibitors; 1.2% of 390,000 active; note: % is set by controls: 0 for no effect and ±100 for the full control effect
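Pol eta at 10 nM preincubated with compounds 15 min at room temperature; reaction started with fluorescent substrate (50 nM final) and read kinetically at 0 and 10 min.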
Pol kappa inh = inhibitors of human DNA polymerase kappa. Q9UBT6. purified Pol kappa, fluorescent DNA synthesis assay, 10 min. AID 588579. Potency, µM (titrated, usually from 107 µM), for inactives: at the highest dose activity, negative = inhibition, hits mostly inhibitors. 0.53% of 400,000 active; note: % is set by controls: 0 for no effect and ±100 for the full control effect
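Enzyme at 10 nM met test compounds for 15 min at room temperature. Substrate addition (50 nM final) began the reaction, which was monitored by fluorescence at 0 and 10 min.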
POLB inh = blocks human DNA polymerase beta activity; P06746; Pol beta primer extension/strand displacement, fluorescence kinetic; Potency, µM (series often up to 114 µM), inactives show top-dose activity change, negative = inhibition, actives largely listed as inhibitors; 1.3% of 340,000 active; AID 485314; note: % is set by controls: 0 for no effect and ±100 for the full control effect
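Preincubation: enzyme (10 nM) with compound, 15 min, RT. Reaction: substrate added to 50 nM final. Reads: 0 and 10 min. Analysis: normalized, Hill fit.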
WRN helicase inh = WRN helicase (human) inhibition | Q14191 | WRN helicase unwinding, fluorescent forked duplex, kinetic | Potency, µM (titrated, usually from 114 µM), without a hit: at the highest dose activity change, negative = inhibition, most hits filed as inhibitors | 0.46% of 360,000 active; note: % is set by controls: 0 for no effect and ±100 for the full control effect; nearly all actives have a fitted effect of over 55% in size
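Fluorescence dequenching readout, ex 525 nm/em 598 nm, kinetic mode: forked duplex DNA (100 nM final) with adjacent fluorophore and quencher unwound by WRN (20 nM final) with 2 mM ATP. Compound preincubation 15 min, room temperature.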
FEN1 inh-1 = blocks human flap endonuclease 1. P39748. Recombinant FEN1 flap cleavage, fluorescence, 15 min. Potency, µM (series often up to 114 µM), for inactives: at the top dose activity change, negative = inhibition, usual class: inhibitors. 0.35% of 390,000 active; note: % is set by controls: 0 for no effect and ±100 for the full control effect; nearly all actives have a fitted effect of over 65% in size
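Compounds are tested as a concentration series against 10 nM FEN1; after a 15 min room-temperature preincubation, 50 nM substrate starts cleavage, with plate reads at 0 and 15 min. Normalized responses are fitted by a Hill equation.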
FEN1 inh-2 = FEN1 inhibition, cherry-pick retest; shares compounds with FEN1 inh-1; FEN1 flap cleavage, TAMRA/BHQ2 fluorogenic DNA substrate; Potency, µM, hits mostly inhibitors; 79% of 880 active; note: nearly all actives have a fitted effect of over 60% in size
* hit, by the source's call; ? = inconclusive; / = no result given; ! = a repeat was not active; [ ] = dose if it differs, or a comment. Calls come from the whole dose curve; as a rule, active = well fitted curve in the direction sought with a large enough effect; inconclusive = small, poorly fitted or top-dose-only effect, or another doubt; inactive = no such curve, though single readings can be large; an effect the other way counts as inactive or inconclusive. Potency is the fitted concentration of half-maximal effect.

SMILES	POLI inh	Pol eta inh	Pol kappa inh	POLB inh	WRN helicase inh	FEN1 inh-1	FEN1 inh-2
NC(C(=O)O)c1cccc(O)c1 (stereo not drawn)	/	/	2.7%[19.4 µM]	/	/	/	/
CC(=O)Nc1ccc(N=Cc2c(O)c3ccccc3oc2=O)cc1	-31.2%	7.9%	2.2%	2.9%	2.5%	-12.1%	/
COc1ccc(-c2cc3ccc(O)c(CN4CCC(C)CC4)c3oc2=O)cc1OC	-8.9%	-4.5%	-11.0%[60.1 µM]	-18.7%	/	1.5%	/
O=C(O)c1ccc2cccnc2c1O	35.9%	-12.5%	-23.4%	26.7%	-27.9%	22.4µM*	7.57*
O=C1C[C@H](c2ccc(-c3ccccc3)cc2)N1S(=O)(=O)c1ccccc1[N+](=O)[O-]	-18.8%	/	-12.1%	/	/	-15.4%	/
Cc1ccc2nc(Cl)c3cc(C(=O)NCCCN4CCCC4)sc3c2c1	-12.5%	-2.6%	4.2%	-3.9%	37.1%	22.4µM*	47.8*
CC(C)(C)n1ncc2c(=O)n(Cc3c(F)ccc(Cl)c3Cl)cnc21	8.9%	/	-22.2%	/	/	-14.4%	/
COc1cc(C(=O)NC2CCN(C)CC2)ccc1Nc1ncc2c(n1)N(C1CCCCC1)CCC(=O)N2C	?	-24.3%	-22.7%	/	-23.0%	?	37.9*
Cc1ccc(C(=O)N/C(=C/c2ccc(-c3ccc([N+](=O)[O-])cc3)o2)C(=O)NCCCN(C)C)cc1	5.5%	-24.4%	-5.3%	/	8.1%[11.6 µM]	?	42.6*
CCN(CC)CCCNC(=O)c1cc2c(-c3cccc(OC)c3)nn(C)c2s1	-22.6%	12.0%	-2.5%	-26.9%	53.6%	?	?
Cc1ccc2c(c1)N(C)/C(=C/c1cccc[n+]1C)S2	?	-7.8%	-18.1%	?	0.7%[11.6 µM]	?	37.9*
CO[C@]1(NC(=O)CSCC#N)C(=O)N2C(C(=O)O)=C(CSc3nnnn3C)CS[C@H]21	/	/	-6.7%[12 µM]	/	/	/	/
O=[N+]([O-])c1ccc(S(=O)(=O)Nc2nc(-c3ccccc3)cs2)cc1	-10.9%	-1.3%	-24.6%	?	1.5%	4.0%	/
Cc1c(Cl)cccc1-c1ccc(/C=N/n2cnnc2)o1	4.0%	3.8%	6.1%	0.3%	-6.5%	-10.4%	/
CC1=C(C#N)c2nc(N)c(C#N)c(C)c2/C1=C\c1ccc(C)cc1	/	/	/	5.4%	/	/	/
CC(=O)NN1C(=O)c2ccc(Oc3ccc([N+](=O)[O-])cc3)cc2C1=O	69.0%	0.6%	-14.8%	17.2%	-17.8%	-4.1%	/
CCOC(=O)c1c(CSc2ccccc2)n(C)c2cc(Br)c(OCC(O)CNC(CO)(CO)CO)cc12 (stereo not drawn)	?	?	-24.5%	?	?	44.7µM*	42.6*
COc1ccccc1/C=C1/C(=O)N(c2ccccc2)N=C1C	?	13.3%	-6.4%	1.2%	-7.8%	?	/
O=c1c(-c2ccc(O)cc2)coc2cc(O[C@@H]3O[C@H](CO)[C@@H](O)[C@H](O)[C@H]3O)cc(O)c12	/	/	8.8%[60.1 µM]	/	/	/	/
COc1ccc([C@H]2CC(=O)c3c(O)cc(O)cc3O2)cc1O	44.4%	-21.1%	0.0%	-19.6%	-3.7%	-4.4%	/
COc1ccc(/C=N\NC(=O)c2cc(O)c(O)c(O)c2)cc1COc1ccc(C(=O)OCC(C)C)cc1	5.4%	?	7.9%	1.41µM*	-6.2%[11.6 µM]	?	33.8*
Cc1ccc(-c2ccc(C(=O)Nc3ccccc3)o2)c2ccccc12	-2.5%	-17.3%	-4.3%	14.2%	-11.5%	-22.6%	/
COc1cc(/C=C2\SC(=S)N(C(Cc3ccccc3)C(=O)O)C2=O)ccc1O (stereo not drawn)	?	?	?	50.1µM*	50.1µM*	?	?
Cc1ccccc1CN1CCc2nc(N3CCN(c4ncccn4)CC3)ncc2C1	-22.9%	-6.2%	-11.0%[60.1 µM]	10.3%	/	?	67.5*
C[C@H](NC(=O)[C@@H](N)Cc1ccc(O)cc1)C(=O)NCC(=O)N[C@H]1CSSC[C@@H](C(=O)O)NC(=O)[C@H](CO)NC(=O)[C@H]([C@@H](C)O)NC(=O)[C@H](Cc2ccccc2)NC(=O)[C@H]([C@@H](C)O)NC(=O)[C@H](CCCCN)NC(=O)[C@@H](Cc2c[nH]c3ccccc23)NC(=O)[C@H](Cc2ccccc2)NC(=O)[C@H](Cc2ccccc2)NC(=O)[C@H](CC(N)=O)NC(=O)[C@H](CCCCN)NC1=O	/	/	16.9%[60.1 µM]	/	/	/	/
SMILES	POLI inh	Pol eta inh	Pol kappa inh	POLB inh	WRN helicase inh	FEN1 inh-1	FEN1 inh-2
CN(C)C=Nc1ccc2nc3c(cc2c1)[nH]c1ccccc13	-19.1%	?	-3.4%	?	?	?	30.1*
CSc1nc2[nH]c(=O)n(O)c(=O)c2n1Cc1ccccc1	36.1%	?	-14.5%	/	6.4%[11.6 µM]	-104.8%	0.0213*
COc1cc(NC(=O)c2cc3c(C)nc4ccccc4c3o2)cc(OC)c1OC	-13.8%	?	-33.3%	?	?	?	?
O=c1c2ccccc2c(/C=N/NS(=O)(=O)c2ccccc2)c(O)n1-c1ccccn1	?	5.9%	-22.5%	33.1%	?	-4.0%	?
CCCCN(CC)CCNC(=O)c1cc2c(-c3ccc(Cl)cc3)nn(C)c2s1	?	-8.2%	-12.6%	3.16µM*	88.2%	44.7µM*	37.9*
O=C(O)c1ccccc1/C=N/Nc1ccc(S(=O)(=O)N2CCCC2)cc1[N+](=O)[O-]	39.2%	-7.5%	-3.1%	-1.1%	-18.7%	-4.3%	/
O=C(Nc1ccccc1)Nc1ncc([N+](=O)[O-])s1	21.2%	-8.5%	-7.6%	-2.0%	-3.0%	9.2%	/
O=C(CS(=O)Cc1ccco1)NCC=CCOc1cc(CN2CCCCC2)ccn1 (stereo not drawn)	/	/	2.2%[19.4 µM]	/	/	/	/
CC(C)(C)c1ccc(NC(=O)COC(=O)c2ccccc2OCC(=O)Nc2ccc(Br)cc2)cc1	-3.9%	/	-9.0%	/	/	11.8%	/
Cc1[nH]c2ccccc2c1/C=C/c1cc[n+](C)cc1	-6.1%	-12.9%	-10.5%	-28.2%	-20.9%[57.1 µM]	?	?
NC(N)=Nc1nc(-c2ccccc2)c2cc(F)ccc2n1	20.0%	-2.6%	-18.0%	?	15.1%[11.6 µM]	79.4µM*	53.6*
CC(=O)Nc1ccc(NC(=O)COC(=O)c2ccc([N+](=O)[O-])o2)cc1	?	?	-27.9%	/	0.5%[11.6 µM]	20µM*	15.1*
O=C(Cc1cnn(-c2ccccc2)c1)c1ccc(O)c(O)c1O	?	?	2.51µM*	?	10.6µM*	25.1µM*	33.8*
NC(=O)c1ccc2c(=O)c(O)c(-c3cc(Cl)c(N)c(Cl)c3)[nH]c2c1	?	-0.5%	3.7%	-1.6%	?	56.2µM*	37.9*
C[C@](N)(Cc1ccc(O)c(O)c1)C(=O)O	25.1µM*	?	2.67µM*!	1.12µM*	/	-7.2%	?
O=C(O)c1ccc(N2C(=O)CSC2=S)cc1	?	0.0%	79.4µM*	/	3.4%[11.6 µM]	-2.5%	?
COc1cc(/C=C2\SC(=S)N(Nc3ccccc3)C2=O)ccc1O	50.1µM*	?	-31.3%	11.2µM*	15.8µM*	?	84.9*
